# About 410 targets per protein were measured; listed, in parts, are those with the strongest signals and a random draw of the rest.
# B1: Epa11 (Candida glabrata) (protein)
# chain: MGSSHHHHHHSSGLVPRGSHMASSNAPNYPVGCSPSVGTQLTPGLSLEVYAYPMDGNNGYCWNATYKDPEFPRSGYLKNKLLGKADGVVGPLNFLAKNKDCSPKVDTLPAGFNFPQPITVTNFTMVLFGYLAPKQSGKYTFKLLADDLLLLNLGATNAFDCCNREATKNNLGEFLAYNLWPNQDKNVTVYLEKGVYYPLRLFFNNRDGGSQLDFSYYFNDSPAPLTDFSGMFFSVPDGAECPARI
# How the values were obtained:
# Experiment in all cases: glycan array binding signal (z-score within array); higher = stronger binding
# Conditions in all cases: glycan notation: IUPAC condensed, linker removed
# [1] = target: Fuc(a1-2)Gal(b1-3)GalNAc(a1-3)[Fuc(a1-2)]Gal(b1-4)Glc
# How it was run: (§1)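 The binding signal is a Z-score computed within each array. Data were drawn from 3228 arrays in the Consortium for Functional Glycomics database, restricted to those with a known protein sequence. Scores were averaged over arrays of the same protein sequence at different concentrations or buffers, and over linkers, and negative values can be taken as non-binding.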
# [2] = target: Fuc(a1-2)Gal(b1-3)[Fuc(a1-4)]GlcNAc(b1-2)Man(a1-3)[Fuc(a1-2)Gal(b1-3)[Fuc(a1-4)]GlcNAc(b1-2)Man(a1-3)]Man(b1-4)GlcNAc(b1-4)GlcNAc
# How it was run: as §1
# [3] = target: Fuc(a1-2)Gal(b1-4)Fuc(a1-3)]GlcNAc(b1-2)Man(a1-3)[Fuc(a1-2)Gal(b1-4)[Fuc(a1-3)]GlcNAc(b1-2)Man(a1-6)]Man(b1-4)GlcNAc(b1-4)GlcNAc
# How it was run: as §1
# [4] = target: Fuc(a1-2)Gal(b1-4)GlcNAc(b1-3)Gal(b1-4)GlcNAc
# How it was run: as §1
# [5] = target: Fuc(a1-2)Gal(b1-4)GlcNAc(b1-3)Gal(b1-4)GlcNAc(b1-3)Gal(b1-4)GlcNAc
# How it was run: as §1
# [6] = target: Fuc(a1-2)Gal(b1-4)GlcNAc(b1-3)[Fuc(a1-3)[Gal(b1-4)]GlcNAc(b1-6)]Gal(b1-4)Glc
# How it was run: as §1
# [7] = target: Fuc(a1-2)[Gal(a1-4)]Gal(b1-4)GlcNAc
# How it was run: as §1
# [8] = target: Fuc(a1-2)[GalNAc(a1-3)]Gal(b1-3)GalNAc(a1-3)[Fuc(a1-2)]Gal(b1-4)GlcNAc
# How it was run: as §1
# [9] = target: Fuc(a1-2)[GalNAc(a1-3)]Gal(b1-3)GlcNAc(b1-6)GalNAc
# How it was run: as §1
# [10] = target: Fuc(a1-3)[Gal(b1-4)]GlcNAc(b1-3)Gal(b1-3)[Fuc(a1-4)]GlcNAc
# How it was run: as §1
# [11] = target: Gal(a1-4)Gal(b1-3)GlcNAc(b1-2)Man(a1-3)[Gal(a1-4)Gal(b1-3)GlcNAc(b1-2)Man(a1-6)]Man(b1-4)GlcNAc(b1-4)GlcNAc
# How it was run: as §1
# Gal(b1-3)GalNAc(b1-3)Gal = target: Gal(b1-3)GalNAc(b1-3)Gal
# How it was run: as §1
# [12] = target: Gal(b1-3)GlcNAc(b1-3)Gal(b1-4)Glc
# How it was run: as §1
# [13] = target: Gal(b1-3)[Fuc(a1-4)]GlcNAc(b1-3)Gal(b1-3)[Fuc(a1-4)]GlcNAc
# How it was run: as §1
# [14] = target: Gal(b1-4)GalNAc(a1-3)[Fuc(a1-2)]Gal(b1-4)GlcNAc
# How it was run: as §1
# [15] = target: Gal(b1-4)GlcNAc(b1-2)[Gal(b1-4)GlcNAc(b1-4)]Man(a1-3)[Gal(b1-4)GlcNAc(b1-2)Man(a1-6)]Man(b1-4)GlcNAc(b1-4)GlcNAc
# How it was run: as §1
# [16] = target: Gal(b1-4)GlcNAc(b1-3)Gal(b1-3)GalNAc
# How it was run: as §1
# [17] = target: Gal(b1-4)GlcNAc(b1-3)Gal(b1-4)GlcNAc(b1-2)[Gal(b1-4)GlcNAc(b1-3)Gal(b1-4)GlcNAc(b1-6)]Man(a1-6)[Gal(b1-4)GlcNAc(b1-3)Gal(b1-4)GlcNAc(b1-2)Man(a1-3)]Man(b1-4)GlcNAc(b1-4)[Fuc(a1-6)]GlcNAc
# How it was run: as §1
# [18] = target: Gal(b1-4)GlcNAc(b1-3)Gal(b1-4)GlcNAc(b1-3)Gal(b1-4)GlcNAc(b1-2)Man(a1-3)[Gal(b1-4)GlcNAc(b1-3)Gal(b1-4)GlcNAc(b1-3)Gal(b1-4)GlcNAc(b1-2)Man(a1-6)]Man(b1-4)GlcNAc(b1-4)GlcNAc
# How it was run: as §1
# [19] = target: Gal(b1-4)GlcNAc(b1-3)Gal(b1-4)GlcNAc(b1-3)Gal(b1-4)GlcNAc(b1-2)[Gal(b1-4)GlcNAc(b1-3)Gal(b1-4)GlcNAc(b1-3)Gal(b1-4)GlcNAc(b1-6)]Man(a1-6)[Gal(b1-4)GlcNAc(b1-3)Gal(b1-4)GlcNAc(b1-3)Gal(b1-4)GlcNAc(b1-2)Man(a1-3)]Man(b1-4)GlcNAc(b1-4)[Fuc(a1-6)]GlcNAc
# How it was run: as §1
# [20] = target: Gal(b1-4)GlcNAc(b1-3)Gal(b1-4)GlcNAc(b1-6)[Gal(b1-3)]GalNAc
# How it was run: as §1
# [21] = target: Gal(b1-4)GlcNAc(b1-3)[GlcNAc(b1-6)]Gal(b1-4)GlcNAc
# How it was run: as §1
# Gal3S(b1-4)Glc6S = target: Gal3S(b1-4)Glc6S
# How it was run: as §1
# [22] = target: Gal3S(b1-4)[Fuc(a1-3)]Glc6S
# How it was run: as §1
# Gal3S4S(b1-4)GlcNAc = target: Gal3S4S(b1-4)GlcNAc
# How it was run: as §1
# GalNAc(a1-3)Gal = target: GalNAc(a1-3)Gal
# How it was run: as §1
# [23] = target: GalNAc(a1-3)GalNAc(b1-3)Gal(a1-4)Gal(b1-4)Glc
# How it was run: as §1
# [24] = target: GalNAc(b1-3)Gal(a1-4)Gal(b1-4)GlcNAc(b1-3)Gal(b1-4)Glc
# How it was run: as §1
# Glc(a1-4)Glc = target: Glc(a1-4)Glc
# How it was run: as §1
# Glc(a1-6)Glc(a1-6)Glc = target: Glc(a1-6)Glc(a1-6)Glc
# How it was run: as §1
# [25] = target: GlcA3S(b1-3)Gal(b1-4)GlcNAc(b1-2)Man
# How it was run: as §1
# [26] = target: GlcA3S(b1-3)Gal(b1-4)GlcNAc(b1-3)Gal(b1-4)Glc
# How it was run: as §1
# [27] = target: GlcNAc(a1-4)Gal(b1-4)GalNAc
# How it was run: as §1
# [28] = target: GlcNAc(a1-4)Gal(b1-4)GlcNAc(b1-3)Gal(b1-4)[Fuc(a1-3)]GlcNAc(b1-3)Gal(b1-4)[Fuc(a1-3)]GlcNAc
# How it was run: as §1
# [29] = target: GlcNAc(b1-2)[GlcNAc(b1-4)]Man(a1-3)[GlcNAc(b1-4)][GlcNAc(b1-2)[GlcNAc(b1-6)]Man(a1-6)]Man(b1-4)GlcNAc(b1-4)[Fuc(a1-6)]GlcNAc
# How it was run: as §1
# [30] = target: GlcNAc(b1-3)Gal(b1-4)GlcNAc(b1-3)Gal(b1-4)GlcNAc(b1-3)Gal(b1-4)GlcNAc(b1-2)Man(a1-3)[GlcNAc(b1-3)Gal(b1-4)GlcNAc(b1-3)Gal(b1-4)GlcNAc(b1-3)Gal(b1-4)GlcNAc(b1-2)Man(a1-6)]Man(b1-4)GlcNAc(b1-4)GlcNAc
# How it was run: as §1
# GlcNAc(b1-6)GalNAc = target: GlcNAc(b1-6)GalNAc
# How it was run: as §1
# [31] = target: Man(a1-3)[Man(a1-6)]Man(b1-4)GlcNAc(b1-4)[Fuc(a1-6)]GlcNAc
# How it was run: as §1
# [32] = target: Neu5Ac(a2-3)Gal(b1-3)GlcNAc(b1-2)Man
# How it was run: as §1
# [33] = target: Neu5Ac(a2-3)Gal(b1-3)GlcNAc(b1-2)Man(a1-3)[GlcNAc(b1-4)][Neu5Ac(a2-3)Gal(b1-3)GlcNAc(b1-2)Man(a1-6)]Man(b1-4)GlcNAc(b1-4)GlcNAc
# How it was run: as §1
# [34] = target: Neu5Ac(a2-3)Gal(b1-3)GlcNAc(b1-3)GalNAc
# How it was run: as §1
# [35] = target: Neu5Ac(a2-3)Gal(b1-3)GlcNAc(b1-6)GalNAc
# How it was run: as §1
# [36] = target: Neu5Ac(a2-3)Gal(b1-3)[Fuc(a1-4)]GlcNAc
# How it was run: as §1
# [37] = target: Neu5Ac(a2-3)Gal(b1-4)GlcNAc(b1-2)Man(a1-3)[Neu5Ac(a2-6)Gal(b1-4)GlcNAc(b1-2)Man(a1-6)]Man(b1-4)GlcNAc(b1-4)GlcNAc
# How it was run: as §1
# [38] = target: Neu5Ac(a2-3)Gal(b1-4)GlcNAc(b1-3)Gal
# How it was run: as §1
# [39] = target: Neu5Ac(a2-3)Gal(b1-4)GlcNAc(b1-3)Gal(b1-4)GlcNAc(b1-6)[Gal(b1-3)]GalNAc
# How it was run: as §1
# [40] = target: Neu5Ac(a2-6)Gal(b1-4)GlcNAc(b1-2)Man(a1-3)[Neu5Ac(a2-6)Gal(b1-4)GlcNAc(b1-2)Man(a1-6)]Man(b1-4)GlcNAc(b1-4)GlcNAc
# How it was run: as §1
# [41] = target: Neu5Ac(a2-6)GlcNAc(b1-4)GlcNAc(b1-4)GlcNAc
# How it was run: as §1
# Neu5Ac(b2-6)GalNAc = target: Neu5Ac(b2-6)GalNAc
# How it was run: as §1
# [42] = target: Neu5Gc(a2-3)Gal(b1-3)GlcNAc
# How it was run: as §1
# [43] = target: Neu5Gc(a2-3)Gal(b1-4)GlcNAc
# How it was run: as §1
# Neu5Gc(a2-6)GalNAc = target: Neu5Gc(a2-6)GalNAc
# How it was run: as §1
binder,measurement,setting,value
B1,glycan array binding signal (z-score),[1],-0.518
same,glycan array binding signal (z-score),[2],-0.183
same,glycan array binding signal (z-score),[3],2.88
same,glycan array binding signal (z-score),[4],-0.92
same,glycan array binding signal (z-score),[5],-0.015
same,glycan array binding signal (z-score),[6],0.437
same,glycan array binding signal (z-score),[7],0.294
same,glycan array binding signal (z-score),[8],-0.24
same,glycan array binding signal (z-score),[9],-0.276
same,glycan array binding signal (z-score),[10],-0.232
same,glycan array binding signal (z-score),[11],1.7
same,glycan array binding signal (z-score),Gal(b1-3)GalNAc(b1-3)Gal,-0.185
same,glycan array binding signal (z-score),[12],-0.214
same,glycan array binding signal (z-score),[13],2.35
same,glycan array binding signal (z-score),[14],-0.453
same,glycan array binding signal (z-score),[15],-0.412
same,glycan array binding signal (z-score),[16],-0.415
same,glycan array binding signal (z-score),[17],1.98
same,glycan array binding signal (z-score),[18],2.67
same,glycan array binding signal (z-score),[19],1.94
same,glycan array binding signal (z-score),[20],1.77
same,glycan array binding signal (z-score),[21],-0.836
same,glycan array binding signal (z-score),Gal3S(b1-4)Glc6S,0.304
same,glycan array binding signal (z-score),[22],1.71
same,glycan array binding signal (z-score),Gal3S4S(b1-4)GlcNAc,-0.9
same,glycan array binding signal (z-score),GalNAc(a1-3)Gal,-0.428
same,glycan array binding signal (z-score),[23],-0.437
same,glycan array binding signal (z-score),[24],-0.094
same,glycan array binding signal (z-score),Glc(a1-4)Glc,-1.42
same,glycan array binding signal (z-score),Glc(a1-6)Glc(a1-6)Glc,-0.516
same,glycan array binding signal (z-score),[25],0.356
same,glycan array binding signal (z-score),[26],-0.579
same,glycan array binding signal (z-score),[27],-0.891
same,glycan array binding signal (z-score),[28],0.211
same,glycan array binding signal (z-score),[29],2.33
same,glycan array binding signal (z-score),[30],-0.16
same,glycan array binding signal (z-score),GlcNAc(b1-6)GalNAc,-0.586
same,glycan array binding signal (z-score),[31],5.52
same,glycan array binding signal (z-score),[32],-0.819
same,glycan array binding signal (z-score),[33],2.81
same,glycan array binding signal (z-score),[34],0.127
same,glycan array binding signal (z-score),[35],0.52
same,glycan array binding signal (z-score),[36],-0.534
same,glycan array binding signal (z-score),[37],-0.573
same,glycan array binding signal (z-score),[38],-0.477
same,glycan array binding signal (z-score),[39],-0.079
same,glycan array binding signal (z-score),[40],-0.433
same,glycan array binding signal (z-score),[41],-0.053
same,glycan array binding signal (z-score),Neu5Ac(b2-6)GalNAc,-0.375
same,glycan array binding signal (z-score),[42],0.029
same,glycan array binding signal (z-score),[43],-0.644
same,glycan array binding signal (z-score),Neu5Gc(a2-6)GalNAc,-0.604
